Over roughly 39,000 sequences, “fluorescence intensity (a.u.)” has its median near 4,300; the highest 2% begin near 39,000. Only a selection was taken, and the highest values are over-represented in it overall.

This assay addresses T1, OsSMF1 (Oryza sativa, UniProt Q6ZLB0 1-436).
T1 sequence: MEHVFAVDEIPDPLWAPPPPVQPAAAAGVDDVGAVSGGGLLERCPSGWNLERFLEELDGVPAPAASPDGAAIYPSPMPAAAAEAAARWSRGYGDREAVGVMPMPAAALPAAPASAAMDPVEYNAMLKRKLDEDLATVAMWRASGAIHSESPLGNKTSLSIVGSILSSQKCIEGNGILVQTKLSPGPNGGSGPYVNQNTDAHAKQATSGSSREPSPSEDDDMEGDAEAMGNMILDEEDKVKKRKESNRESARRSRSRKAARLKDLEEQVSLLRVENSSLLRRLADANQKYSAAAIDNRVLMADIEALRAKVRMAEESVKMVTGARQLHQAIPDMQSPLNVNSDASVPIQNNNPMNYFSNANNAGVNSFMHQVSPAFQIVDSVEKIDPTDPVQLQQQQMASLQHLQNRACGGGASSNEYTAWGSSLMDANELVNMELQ
Kind of assay: protein-binding microarray (RPBM); PBS, 2% BSA, 51.3 ng/ul salmon testes DNA, 50 uM zinc acetate, 200 nM TF, 25 C, 1 h; high values mean tight binding. As to conditions: protein: recombinant; tags: N-terminal polyhistidine and DsRed monomer fusion (pET32a); chain copies: 2; label: CyDye5-dUTP incorporated in the synthesized complementary strand; 3' TTTTT single-stranded linker to array surface; dsDNA, one strand shown. Summed up:
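Using Ni–NTA, transcription factors fused N-terminally to polyhistidine and DsRed were purified after expression in E. coli BL21-CodonPlus. These were incubated at 200 nM with a blocked, double-stranded custom Agilent array for 1 h at 25 °C in a buffer containing 50 µM zinc acetate, and the array was washed. The binding signal is per-feature fluorescence intensity (arbitrary units) on an Axon 4000B scanner.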
For “GTCAAAGTTATAAAAGTTTGACCTCAACTTTGTCCAAAACCGGAGTCACCTAGTGCAG”, the binding signal was 24200 fluorescence intensity (a.u.).

Turning to “CTCGCTCGCCTGCCTCCCCACCTCACCAGCTCACCCCACGCGGAGTCACCTAGTGCAG”, the binding signal is 4810 fluorescence intensity (a.u.).

Consider “AACTCCGAGCGTTGCTATGGGAGTTCCGTAAAATAGTAATCGGAGTCACCTAGTGCAG”, for which the binding signal is 39300 fluorescence intensity (a.u.).

Consider “GCCCGGAAGCTAGCGCCTCGTCGACTTGGGCGGCGGCTGACGGAGTCACCTAGTGCAG”, for which the binding signal was 18000 fluorescence intensity (a.u.).

On to “GTTGACCGTCTACGTGGCATTCCACGTAGGCAGCTCATTTCGGAGTCACCTAGTGCAG”, for which the binding signal is 16600 fluorescence intensity (a.u.).

With “GCTTAATAAATTCGTCTCGCGGTTTAATGTTGGATTCTGTCGGAGTCACCTAGTGCAG”, the binding signal was 3670 fluorescence intensity (a.u.).

In the case of “CGCCACCGTCACCGACCGCGCGCGCACGCACGCACACTCCCGGAGTCACCTAGTGCAG”, the binding signal is 3390 fluorescence intensity (a.u.).

“GAAAGTGGACGCGCGCGGTCTGGCGTCACCTGGGCCGAAACGGAGTCACCTAGTGCAG”: the binding signal is 3320 fluorescence intensity (a.u.).

With “TCTTCCAAATGAACTGGCAATATACTTGTACACGTTCTGTCGGAGTCACCTAGTGCAG”, the binding signal was 3190 fluorescence intensity (a.u.).

Take “TAGGTTAGTGGTGGCTGGGTCGTCACGTCATTGCATTGCACGGAGTCACCTAGTGCAG”: the binding signal was 3270 fluorescence intensity (a.u.).

As for “GTTGCCTTCGTGTCCAGTGGATAGATAAGGATAGGATTTTCGGAGTCACCTAGTGCAG”, the binding signal is 65500 fluorescence intensity (a.u.).

Regarding “CTAAACAAAGGATGAGGCTATGAGCACCCACCAACCATACCGGAGTCACCTAGTGCAG”, the binding signal is 34200 fluorescence intensity (a.u.).

Consider “TTCTTTTCCCATGGCCTCTGACTATGACATTATTTAAACACGGAGTCACCTAGTGCAG”, for which the binding signal was 3440 fluorescence intensity (a.u.).

In the case of “CTGTTTCGCTGACGTGACGCCTACGTGGCATCCCAGTCATCGGAGTCACCTAGTGCAG”, the binding signal is 40300 fluorescence intensity (a.u.).

Turning to “CATCGTCCGCCGTGACACGCTGGCGGAGTCCGTGGTGCTACGGAGTCACCTAGTGCAG”, the binding signal was 5010 fluorescence intensity (a.u.).

“TGTGTCATGGCTGATGTCAGCTCAGCATATATATATTCAGCGGAGTCACCTAGTGCAG”: the binding signal was 14900 fluorescence intensity (a.u.).

“TCAGCGGCAGCCCACCCGACTGGGCCGGTCATCGGCGCCACGGAGTCACCTAGTGCAG”: the binding signal was 3470 fluorescence intensity (a.u.).

Consider “AGTTCCTAATATTTCTCAATGTATATATGTACTCATTCCTCGGAGTCACCTAGTGCAG”, for which the binding signal is 3800 fluorescence intensity (a.u.).

Turning to “GGCGGCGATGGCGGCCGTGCTGACGGACGATTTCCTGCTCCGGAGTCACCTAGTGCAG”, the binding signal was 3220 fluorescence intensity (a.u.).

For “TTGTTGAAGCAGTTTAATGTTAATAGTATACTAACATTAACGGAGTCACCTAGTGCAG”, the binding signal is 28600 fluorescence intensity (a.u.).

In the case of “CATGTACACACCCACAGTCATCTGCTCATGTTTTCACGGTCGGAGTCACCTAGTGCAG”, the binding signal is 3630 fluorescence intensity (a.u.).

For “ACTTTGTACTAGTTTTCATATTATGTCATTCTTTAACCATCGGAGTCACCTAGTGCAG”, the binding signal was 3650 fluorescence intensity (a.u.).

For “GGGGAGGAGGACGAGTAACAGACGTGGTGGCCGCCGAGGCCGGAGTCACCTAGTGCAG”, the binding signal is 3490 fluorescence intensity (a.u.).

“CTGAAAAGTTGTGTGTGTATGACATGTTGATGTGATGGAACGGAGTCACCTAGTGCAG”: the binding signal was 5180 fluorescence intensity (a.u.).

“TTTGGTTTCCGGCCAAACATTGCCACGCCTAACTTAAGGCCGGAGTCACCTAGTGCAG”: the binding signal is 5170 fluorescence intensity (a.u.).

Take “GGAACTTCTGTTTAGGCATTTGCACCTGAAATATGATCTGCGGAGTCACCTAGTGCAG”: the binding signal was 3190 fluorescence intensity (a.u.).

As to “AGTAGTGAGGTTGAGGCATAAGTACATTGAATTGAATTGACGGAGTCACCTAGTGCAG”, the binding signal was 44100 fluorescence intensity (a.u.).

Consider “TGTAGTGTTACAGTATGCCACGTCATCATGCTACGCTATTCGGAGTCACCTAGTGCAG”, for which the binding signal was 43900 fluorescence intensity (a.u.).

With “AACTTTCATAAGCAAAATATCAAACGACTTATAATTTTATCGGAGTCACCTAGTGCAG”, the binding signal was 26300 fluorescence intensity (a.u.).

Consider “TGGTATGAATGGATAATTTGTTTCTGTCTTATGTGTTGCTCGGAGTCACCTAGTGCAG”, for which the binding signal was 3150 fluorescence intensity (a.u.).

For “TTTCAGTAGCGTCGGCTGCTCTATCTACTTGCATTGCCTGCGGAGTCACCTAGTGCAG”, the binding signal is 41000 fluorescence intensity (a.u.).

With “TATATTTCATTAATATAAATAAAATTAAAATGTTACTTAACGGAGTCACCTAGTGCAG”, the binding signal was 25600 fluorescence intensity (a.u.).

On to “TTTGTACTCATTTTATTACAACATGAACAAACCCTTCTTTCGGAGTCACCTAGTGCAG”, for which the binding signal is 3500 fluorescence intensity (a.u.).

Turning to “AATCGGTGTCGTTTTGCACGGCGTGTGCCACGTCAGCGTTCGGAGTCACCTAGTGCAG”, the binding signal is 52000 fluorescence intensity (a.u.).

As to “AAAATGTCATGTAACTACGCCATTGGACCATAAATATTTTCGGAGTCACCTAGTGCAG”, the binding signal was 13600 fluorescence intensity (a.u.).

With “ATTGCGCAGGCGCAGCAATATTGAATGGCCCAAATGCTAGCGGAGTCACCTAGTGCAG”, the binding signal was 23800 fluorescence intensity (a.u.).

Consider “TACAAAATCATCCATCAACCGCAAAATCAGATATCGACCGCGGAGTCACCTAGTGCAG”, for which the binding signal was 3800 fluorescence intensity (a.u.).

With “TTTCTTTTCTTCTTTCCTTCTCCCCACGGAGGTGTACGTACGGAGTCACCTAGTGCAG”, the binding signal is 3440 fluorescence intensity (a.u.).

Turning to “TAATTAAATTGTCATATCACTTCTTAACTTATTGGACTAACGGAGTCACCTAGTGCAG”, the binding signal is 3220 fluorescence intensity (a.u.).

“CGCATCGCATCTATGACTGGAGAGTGTATCTTTGCTTGCACGGAGTCACCTAGTGCAG”: the binding signal is 3180 fluorescence intensity (a.u.).

Regarding “GGATAAGCACCGACGATTTGGTGGTAGATCTATATGGGTACGGAGTCACCTAGTGCAG”, the binding signal was 48000 fluorescence intensity (a.u.).

As to “AGATCATTAGTTAGCACATATCATCCACATCATCCTATTTCGGAGTCACCTAGTGCAG”, the binding signal is 5980 fluorescence intensity (a.u.).

With “TCGCTGCCCTCCCGCCCGTTGGCCGAAGGGGAAGAAGGGGCGGAGTCACCTAGTGCAG”, the binding signal was 36900 fluorescence intensity (a.u.).

On to “ACTGGCTTCAATTTATCTATAGCTAATCTAATAGCTAATTCGGAGTCACCTAGTGCAG”, for which the binding signal was 33900 fluorescence intensity (a.u.).

These data come from article PMC7819943, “Rice protein-binding microarrays: a tool to detect cis-acting elements near promoter regions in rice”.
